Experimental findings from PubChem BioAssay (NCI) are described below.

Structures are written as SMILES. About 83,000 compounds went through this panel and 20% of them were active in at least one assay; those are over-represented in the sample as a whole.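 Plates (96-well) were seeded with cells, treated with compound at one concentration, and incubated for 48 hours before percent growth was determined.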 A number with no mark means an inactive call. Active and inactive are the calls of the source. The calls were made as follows: active = growth percent below 10; inactive = the rest.

Some test systems named below: NCI-H23 lung; NCI-H226 lung; NCI-H322M lung; HOP-62 NSCLC; NCI-H460 lung; HOP-92 NSCLC; NCI-H522 lung; A549/ATCC NSCLC; 786-0 renal; COLO 205 colon.
Test in all cases: NCI-60 one-dose screen, 48 h (100 = growth as untreated, 0 = no growth, -100 = all killed)
Details in all cases: 10 µM unless noted

As for `CC(C)(N)Cc1ccccc1`, the growth in the experiment on NCI-H23 lung is 113%; in the experiment on NCI-H226 lung, 107%; with NCI-H322M lung, 105%; with HOP-62 NSCLC it was 118%; in the experiment on NCI-H460 lung, 111%; in the experiment with HOP-92 NSCLC, 87.8%. Further, the growth in the experiment on NCI-H522 lung is 90.9%; with A549/ATCC NSCLC, 103%; with 786-0 renal, 91.3%; with COLO 205 colon it was 116%.

On to `CC[C@H](C)[C@H](NC(=O)[C@H]1CCCCN1C)C(=O)N(C)[C@H](C[C@@H](OC(C)=O)c1nc(C(=O)NC23CC(C(=O)OC)(C2)C3)cs1)C(C)C`, for which the growth in the experiment on NCI-H23 lung was 18.4%; in the experiment with NCI-H226 lung it was 18.3%; in the experiment on NCI-H322M lung, 55.7%; in the experiment on HOP-62 NSCLC, 11.8%; in the experiment on NCI-H460 lung it was 8.77% (active); in the experiment with HOP-92 NSCLC, -1.71% (active). The growth was -22.3% (active) in the experiment on NCI-H522 lung, 9.09% (active) with A549/ATCC NSCLC, 9.6% (active) in the experiment on 786-0 renal and -46.8% (active) in the experiment on COLO 205 colon.

Consider `OCCNC(Cc1ccccc1)c1ccc2c(c1)OCO2` (stereo not given), for which the growth was 100% with NCI-H23 lung; 96.5% in the experiment on NCI-H226 lung; 98.4% in the experiment with NCI-H322M lung; 77.7% in the experiment on HOP-62 NSCLC; 106% with NCI-H460 lung; 73.1% in the experiment with HOP-92 NSCLC. In addition, the growth in the experiment on NCI-H522 lung was 67.5%; in the experiment with A549/ATCC NSCLC it was 90.8%; in the experiment with 786-0 renal, 95.5%; in the experiment on COLO 205 colon, 91%.

For the compound `COC(=O)N[C@H]1CCc2c(Br)c(OC)c(OC)c(OC)c2-c2ccc(SC)c(=O)cc21`, the growth was 31.3% in the experiment with NCI-H23 lung; 12.5% with NCI-H226 lung; 28% in the experiment with NCI-H322M lung; 29.7% in the experiment with HOP-62 NSCLC; -14.1% (active) with NCI-H460 lung; -0.443% (active) with HOP-92 NSCLC. The growth in the experiment on NCI-H522 lung is 8.44% (active); in the experiment on A549/ATCC NSCLC, 18.3%; in the experiment on 786-0 renal, 10.9%; with COLO 205 colon, -52.5% (active).

In the case of `C[N+](C)(C)Cc1cc(Cl)ccc1O`, the growth in the experiment with NCI-H23 lung was 97.7%; in the experiment on NCI-H226 lung, 98.6%; with NCI-H322M lung, 87.3%; in the experiment on HOP-62 NSCLC, 101%; in the experiment with NCI-H460 lung, 110%; in the experiment on HOP-92 NSCLC, 93.2%. The growth with NCI-H522 lung was 80.6%; in the experiment with A549/ATCC NSCLC it was 94.6%; in the experiment on 786-0 renal, 100%; with COLO 205 colon it was 107%.

Consider `CC[C@H](C)[C@H](NC(=O)[C@H]1CCCCN1C)C(=O)N(C)[C@H](C[C@@H](OC(C)=O)c1nc(C(=O)N[C@@H](Cc2ccccc2)C[C@H](C)C(=O)OC)cs1)C(C)C`, for which the growth in the experiment on NCI-H23 lung is 11.8%; in the experiment on NCI-H226 lung, 12.6%; with NCI-H322M lung, 49.3%; with HOP-62 NSCLC it was 20.6%; in the experiment with NCI-H460 lung, 14.6%; with HOP-92 NSCLC, -0.123% (active). Also, the growth is -19.8% (active) in the experiment with NCI-H522 lung, 8.91% (active) in the experiment with A549/ATCC NSCLC, 11.8% with 786-0 renal and -39.7% (active) with COLO 205 colon.

For `O=C1C2C(C(=O)[N]1[Hg][c]1ccccc1)C1(Cl)C(Cl)=C(Cl)C2(Cl)C1(Cl)Cl` (stereo not given), the growth with NCI-H23 lung was -8.01% (active); in the experiment on NCI-H226 lung, 82.9%; in the experiment on NCI-H322M lung, 45.1%; in the experiment with HOP-62 NSCLC it was 47.2%; in the experiment on NCI-H460 lung, -20.9% (active); with HOP-92 NSCLC, -84.5% (active). Also, the growth was -87.4% (active) in the experiment on NCI-H522 lung, 78.7% with A549/ATCC NSCLC, 26% in the experiment with 786-0 renal and -96.5% (active) with COLO 205 colon.

`CC[C@H](C)[C@H](NC(=O)c1ccccn1)C(=O)N(C)[C@H](C[C@@H](OC(C)=O)c1nc(C(=O)N[C@@H](Cc2ccccc2)C[C@H](C)C(=O)OC)cs1)C(C)C`: the growth was 28.3% in the experiment with NCI-H23 lung; 25.4% in the experiment on NCI-H226 lung; 58.2% with NCI-H322M lung; 26.9% with HOP-62 NSCLC; 9.13% (active) with NCI-H460 lung; 91.9% with HOP-92 NSCLC. Besides, the growth was -33.8% (active) in the experiment with NCI-H522 lung, 32.2% with A549/ATCC NSCLC, 30.4% in the experiment on 786-0 renal and -21.2% (active) with COLO 205 colon.

Turning to `COc1cc(/C=C\c2cc(OC)c(OC)c(OC)c2)cc(NS(=O)(=O)c2cccc(Cl)c2)c1OC`, the growth is 22.9% in the experiment on NCI-H23 lung; 51.8% in the experiment with NCI-H226 lung; 50% in the experiment with NCI-H322M lung; 63.2% in the experiment on HOP-62 NSCLC; 6.99% (active) in the experiment on NCI-H460 lung; 47% with HOP-92 NSCLC. Besides, the growth in the experiment with NCI-H522 lung was 9.96% (active); with A549/ATCC NSCLC it was 21.4%; in the experiment on 786-0 renal, 6.56% (active); in the experiment with COLO 205 colon, -68.2% (active).

Take `O=[N+]([O-])c1cnc[nH]1`: the growth was 103% with NCI-H23 lung; 105% in the experiment with NCI-H226 lung; 121% with NCI-H322M lung; 106% in the experiment on HOP-62 NSCLC; 108% in the experiment with NCI-H460 lung; 93.7% in the experiment with HOP-92 NSCLC. The growth in the experiment with NCI-H522 lung was 106%; in the experiment on A549/ATCC NSCLC, 103%; in the experiment with 786-0 renal, 112%; in the experiment on COLO 205 colon, 119%.

As to `Cc1cc(C)cc(Nc2nc3c(s2)CC[C@@]2(C)C3=CC[C@@H]3[C@@H]2CC[C@]2(C)C(=O)CC[C@@H]32)c1`, the growth in the experiment with NCI-H23 lung was 76.9%; in the experiment with NCI-H226 lung, 49.9%; in the experiment on NCI-H322M lung it was 79.9%; in the experiment on HOP-62 NSCLC, 90%; in the experiment on NCI-H460 lung, 49.5%; in the experiment on HOP-92 NSCLC it was 70.7%. The growth with NCI-H522 lung is 66.1%; in the experiment with A549/ATCC NSCLC, 72.9%; in the experiment with 786-0 renal, 31%; in the experiment on COLO 205 colon, 92.5%.

Turning to `CC1(C)[C@H](O)[C@H](F)C[C@@]2(C)Oc3ccc(C(=O)Nc4ccc5c(c4)NC(=O)C54CCN(CCCCC#N)CC4)cc3C[C@H]12`, the growth in the experiment on NCI-H23 lung is 55.4%; in the experiment on NCI-H226 lung, 69.9%; with NCI-H322M lung, 91.9%; in the experiment on HOP-62 NSCLC it was 12.8%; with NCI-H460 lung, 21.3%; with HOP-92 NSCLC, 41.7%. In addition, the growth in the experiment with NCI-H522 lung was -4.72% (active); in the experiment on A549/ATCC NSCLC it was 19.5%; in the experiment on 786-0 renal, 21.5%; in the experiment with COLO 205 colon, -23.7% (active).

As to `CC12CC(=O)C3(SC#N)C(CCC4=CC(=O)CCC43C)C1CCC2=O` (stereo not given), the growth is 99.1% with NCI-H23 lung; 94.1% with NCI-H226 lung; 96% in the experiment with NCI-H322M lung; 106% in the experiment on HOP-62 NSCLC; 96.2% in the experiment with NCI-H460 lung; 90.7% in the experiment with HOP-92 NSCLC. Also, the growth is -3.58% (active) in the experiment with NCI-H522 lung, 107% in the experiment with A549/ATCC NSCLC, 90% in the experiment on 786-0 renal and 66% with COLO 205 colon.
